Bioassay records as filed in PubChem.
Hits are enriched below; roughly 3.9% of the tested compounds scored in any of these assays.
AHR activator: activates the human aryl hydrocarbon receptor; P35869; AHR-responsive luciferase reporter cells, luminescence; AID 2796; actives 2.5% (n = 320,000); activation, % at 5 µM; in the data active = activation above about 47%;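 note: 0% = vehicle wells and 100% = reference agonist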
PLCb3 inh: inhibitors of human phospholipase C beta3 | Q01970 | Purified PLC-beta3, fluorogenic substrate, fluorescence | inhibition, % at 12.2 µM | actives 0.18% (n = 370,000); in the data active = inhibition above about 11%;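 note: 0% = median of compound wells on plate and 100% = full blocker control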
HGIII-sPLA2 inh: Inhibits HGIII-sPLA2 liposome hydrolysis, primary screen. actives 0.56% (n = 370,000). QFRET BODIPY PC-A2 liposome hydrolysis, fluorescence. AID 743126. Q9NZ20. inhibition, % at 12.2 µM;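 active = inhibition above mean plus 3 SD of compounds lying within the high and low control bounds, cut at about 19% in these data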;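 note: 0% = median of test compound wells and 100% = no enzyme DMSO wells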
PLC-gamma1 inh: PLC-gamma1 (human) inhibition, primary screen; actives 0.84% (n = 370,000); purified PLC-gamma1, fluorogenic substrate, fluorescence; P19174; inhibition, % at 12.2 µM; in the data active = inhibition above about 9.5%
Target sequence (P19174 whole entry, looked up): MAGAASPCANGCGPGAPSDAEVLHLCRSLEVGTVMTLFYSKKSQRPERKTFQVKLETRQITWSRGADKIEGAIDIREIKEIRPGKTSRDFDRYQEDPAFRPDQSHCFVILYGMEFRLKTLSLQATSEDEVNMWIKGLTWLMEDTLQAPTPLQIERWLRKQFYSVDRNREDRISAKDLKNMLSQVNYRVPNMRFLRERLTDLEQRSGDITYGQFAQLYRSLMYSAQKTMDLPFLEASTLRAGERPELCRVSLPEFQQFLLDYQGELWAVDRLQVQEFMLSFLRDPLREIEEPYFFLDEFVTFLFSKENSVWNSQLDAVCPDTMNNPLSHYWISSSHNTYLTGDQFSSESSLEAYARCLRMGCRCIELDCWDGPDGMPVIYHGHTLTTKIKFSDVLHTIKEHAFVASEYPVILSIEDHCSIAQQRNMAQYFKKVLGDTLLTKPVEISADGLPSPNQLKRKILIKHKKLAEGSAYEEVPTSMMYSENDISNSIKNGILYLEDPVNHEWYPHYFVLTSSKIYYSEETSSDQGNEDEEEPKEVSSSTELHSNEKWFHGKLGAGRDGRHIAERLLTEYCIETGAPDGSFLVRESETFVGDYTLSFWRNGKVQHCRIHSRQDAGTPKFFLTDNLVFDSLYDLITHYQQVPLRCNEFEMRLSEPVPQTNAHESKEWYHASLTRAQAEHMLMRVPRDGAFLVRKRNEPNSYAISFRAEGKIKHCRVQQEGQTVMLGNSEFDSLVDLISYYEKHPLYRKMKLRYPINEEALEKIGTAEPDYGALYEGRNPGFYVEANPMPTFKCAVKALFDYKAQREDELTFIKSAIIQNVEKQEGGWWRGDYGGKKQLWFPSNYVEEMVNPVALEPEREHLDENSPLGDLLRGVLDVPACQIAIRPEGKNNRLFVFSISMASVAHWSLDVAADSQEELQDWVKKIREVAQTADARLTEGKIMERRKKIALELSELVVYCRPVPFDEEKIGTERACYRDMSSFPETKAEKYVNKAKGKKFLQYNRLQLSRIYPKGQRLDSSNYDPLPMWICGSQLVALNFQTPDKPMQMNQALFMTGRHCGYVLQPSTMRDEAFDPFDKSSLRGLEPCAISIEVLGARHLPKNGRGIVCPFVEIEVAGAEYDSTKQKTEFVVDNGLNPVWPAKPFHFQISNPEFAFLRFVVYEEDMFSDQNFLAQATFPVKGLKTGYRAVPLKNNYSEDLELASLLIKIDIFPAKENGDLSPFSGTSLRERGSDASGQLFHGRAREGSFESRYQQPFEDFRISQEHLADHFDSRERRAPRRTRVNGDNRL
CR mimetic SO: lowers age-related superoxide in aged yeast cells; S. cerevisiae aged cells, superoxide DHE fluorescence; hits give low values; superoxide response (% of plate mean), % at 10 µM; actives 0.18% (n = 330,000); AID 2690;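 active = superoxide response under a set limit, about three screen SD below normal, cut at about 65% in these data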;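 note: yeast aged for seven days with compound at 30 °C before DHE staining; 100% = average MFI of all compound-treated wells on the plate with controls excluded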
HIF act: HIF pathway transcriptional activation; AID 1910; actives 0.32% (n = 300,000); activation, % at 7.5 µM (by protocol); U2OS HRE-luciferase reporter, luminescence; normalized: DMSO 0%, desferrioxamine 100%;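 active = mean activation of at least 10% of the iron chelator positive control signal, with at least half of replicates also reaching 10%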
Active calls of the source: *; i = inactive; . = no result given.

SMILES | AHR activator | PLCb3 inh | HGIII-sPLA2 inh | PLC-gamma1 inh | CR mimetic SO | HIF act
CCc1nc(SCC(=O)c2cccs2)c2oc3ccccc3c2n1 | 57* | -2 | -25 | -1 | 90 | 0
CC(C)c1ccc(NC(=S)NNC(=O)c2cccnc2)cc1 | 22 | -4 | 14 | 6 | 107 | 1
COc1cc2[nH]c(=S)nc(NCc3cccs3)c2cc1OC | 60* | -1 | 4 | -2 | 90 | 0
CNc1cc(CSc2ccc(Cl)cc2)nc(C)n1 | 68* | 0 | -1 | 5 | 108 | 3
O=C(Nc1ccc(N2C(=O)[C@@H]3[C@H](C2=O)[C@@H]2C=C[C@H]3C2)c(Cl)c1)c1ccccn1 | . | -1 | -6 | 2 | . | .
COc1ccc(C(C#N)N2N=C(C)CC2c2ccccc2)cc1 (stereo not given) | 0 | -6 | 2 | 2 | 97 | -1
CC(=O)O[C@@H]1CCC[C@@]2(C(=O)Nc3ccccc32)[C@H]1NC(=O)C(C)C | . | 3 | 6 | -2 | . | .
CN1CCSc2ccc(C(=O)NCc3cccc(F)c3)cc21 | 67* | i | -3 | i | 115 | 0
Cc1nn(CCC(=O)NNC(=O)NCc2ccccc2)c(C)c1[N+](=O)[O-] | . | -1 | 8 | -1 | . | .
COc1ccc(Cl)cc1NC(=O)Nc1cc(C)on1 | 55* | -6 | -1 | 2 | 98 | 0
COc1cccc2sc3cc(NCc4ccc5c(c4)OCO5)ccc3c(=O)c12 | 76* | i | -9 | i | 131 | .
CC(C)(C)c1ccc(S(=O)(=O)N2CCCC(C(=O)N3CCN(Cc4ccccc4)CC3)C2)cc1 (stereo not given) | . | 3 | -7 | 2 | . | .
CC(C)=CCN1CCN(Cc2cc(F)ccc2-n2nc(C)cc2C)CC1CCO (stereo not given) | -3 | 0 | 0 | 1 | 117 | 0
Cc1nc2ccc(S(=O)(=O)NCC(=O)NCc3ccccc3Cl)cc2s1 | . | 4 | -7 | -8 | . | .
CNC(C)C#Cc1ccc2c(=O)c3c(OC)cccc3oc2c1 (stereo not given) | 97* | . | . | . | 105 | 4
CN(C)S(=O)(=O)Oc1ccsc1C(=O)Nc1cccc(Cl)c1Cl | 60* | 7 | -6 | 4 | 97 | 0
COc1cc(NCCC(=O)c2cccs2)c(OC)cc1Cl | 51* | 2 | 5 | 0 | 78 | -1
O=[N+]([O-])c1ccc(COc2ccc(-c3[nH]ncc3-c3ccccc3)c(O)c2)cc1 | 57* | 2 | -32 | 1 | 114 | -1
Clc1ccc(-c2cn3c(n2)-c2ccccc2C3)cc1Cl | 62* | -2 | 17 | 8 | 94 | 0
CC(C)n1cc(/C=C2/NC(=O)NC2=O)c2ccccc21 | 74* | -6 | 11 | -4 | 102 | -1
COc1ccc(-c2[nH]ncc2CN2CCCC(C(=O)c3cccc(OC)c3)C2)cc1 (stereo not given) | 73* | 1 | -12 | -2 | 103 | 0
O=C(N/N=C\c1c(O)ccc2ccccc12)c1ccc(S(=O)(=O)N2CCCCC2)cc1 | 4 | -4 | 8 | -7 | 102 | 23*
CCC(C)(C)C1CCC(=NNC(=S)Nc2cccnc2)CC1 (stereo not given) | 69* | 3 | 8 | 3 | 97 | 0
COc1cc(C(=O)N=c2sc3c(C)ccc(OC)c3n2C)cc(OC)c1OC | 32 | -46 | 16 | -28 | 104 | 0
CC(C)(C)c1ccc(-c2cn(C[C@H](Cc3ccccc3)n3c(=O)c4ccccc4n3Cc3ccno3)nn2)cc1 | . | -28 | -12 | -22 | . | .
SMILES | AHR activator | PLCb3 inh | HGIII-sPLA2 inh | PLC-gamma1 inh | CR mimetic SO | HIF act
COc1ccccc1C(=O)COC(=O)CNS(=O)(=O)c1ccc(C)cc1 | 4 | -12 | -4 | -2 | 97 | 0
CCOc1ccccc1-c1nc(-c2cccc(Br)c2)no1 | 64* | . | . | . | 96 | 1
Cc1nnc(NC(=O)c2oc3ccccc3c2C)s1 | 62* | -15 | -5 | -6 | 108 | 2
COC(=O)c1cc(S(=O)(=O)NCc2ccccc2OC)cn1C | 3 | -4 | 2 | 3 | 91 | 71*
CCCCOCCCNC(=O)C[C@@H]1C(=O)N(CCc2ccc(Cl)cc2)C2=CCCC[C@]21C(=O)OCC | . | 4 | -20 | 2 | . | .
COc1ccc(Nc2nc3ccccc3n3cnnc23)cc1 | 72* | -14 | -3 | -8 | 97 | 0
Cc1cc(C(=O)N/N=C/c2cn[nH]c2-c2ccccc2)cs1 | 96* | -4 | 1 | -3 | 93 | -1
O=C(NNC1=Nc2ccccc2SC1)c1ccc(Cl)cc1 | 25 | -3 | 12 | 3 | 84 | 1
CC1CC(C)CN(C(=O)/C(=C\c2ccccc2)c2ccccc2)C1 (stereo not given) | 1 | -1 | 8 | 1 | 90 | -1
CC(C)c1ccc2[nH]c(O)c(N=NC(=O)c3cccc(S(=O)(=O)Nc4ccccc4Cl)c3)c2c1 | 4 | -2 | -3 | -1 | 100 | 0
CCOC(=O)N1CCC(N2C(=O)c3ccc(C(=O)Nc4cccc(OC)c4)cc3C2=O)CC1 | 1 | -5 | -4 | -1 | 96 | 0
CCCCCC(=O)NNC(=S)NC(=O)c1cccc([N+](=O)[O-])c1 | 1 | 3 | 1 | 4 | 104 | 62*
O=C(OC12CCCN(C1)/C(=C/c1cccnc1)C2)c1cccc(F)c1 (stereo not given) | . | -7 | 2 | -1 | . | .
O=C(Nc1ccc(F)cc1F)c1csc(-c2ccncc2)n1 | 51* | -3 | 4 | 3 | 96 | 1
CC(=O)C1(C(=O)N2CCOCC2)CC(c2ccccc2C(F)(F)F)=NO1 (stereo not given) | . | -2 | -6 | -2 | . | .
C=CCNC(=O)CN1CCC(c2nc3ccccc3[nH]2)CC1 | 0 | -7 | 3 | 3 | 109 | -1
Oc1ccc2ccccc2c1/C=N/Nc1ccccc1 | 54* | -19 | -12 | -6 | 98 | -1
CC(C)Cn1c(-c2cccs2)nc2nc3ccccc3nc21 | 52* | i | 0 | i | 112 | -1
Cc1ccc2ccc(C3C(=O)c4ccccc4C3=O)nc2c1 | 58* | -2 | 6 | 1 | 104 | 3
Fc1ccc(NC(=S)N2CCc3ccccc32)cc1 | . | -6 | 1 | 0 | 98 | -48
CC1CCC/C(=N/Nc2nc3ccccc3s2)C1 (stereo not given) | 62* | -34 | 8 | -28 | 72 | 1
CC1(C)CC(=O)C=C(Nc2ccccc2NC(=O)c2cc(F)ccc2F)C1 | . | -2 | 2 | 1 | . | .
O=C(COc1ccc2c(c1)OCO2)NCc1cccs1 | 49* | -4 | 5 | 4 | 89 | .
COc1cc(NC(=S)Nc2ccccn2)cc(OC)c1OC | 77* | 3 | 9 | 2 | 113 | 0
